Compounds without any hit were thinned out: in the full panel of roughly 83,000, 20% have a hit.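 Note: values are percent growth. 100 is the growth of untreated cells, values between 100 and 0 indicate rising inhibition; between -100 and 0 indicates cell death.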 A number with no mark means an inactive call. The source made the active and inactive calls. Rule for the calls: active = growth percent below 10; inactive = the rest.
Each compound was assayed on SNB-75 CNS (assay: NCI-60 one-dose screen, 48 h (100 = growth as untreated, 0 = no growth, -100 = all killed)). Details: 10 µM unless noted.
For CC(=O)[C@@H]1CC[C@]2(C(N)=O)CC[C@]3(C)[C@H](CC[C@@H]4[C@@]5(C)CCCNC(C)(C)[C@@H]5CC[C@]43C)[C@@H]12, the growth was 80.4%.
Oc1c(Cl)cc(Cl)c(Cl)c1CNCCNCc1c(O)c(Cl)cc(Cl)c1Cl was tested, and the growth was 51.9%.
For O=C1Nc2cc(Cl)ccc2/C1=C\c1c(-c2ccc(F)cc2)nc2ccccn12, the growth was -16.9% (active).
With O=C(NO)c1ccc(-n2nc(-c3ccccc3)c3ccccc32)cc1 the growth was 12.1%.
O=C(CNCCN1CCOCC1)N1c2cccc3cccc(c23)N(C(=O)CNCCN2CCOCC2)C1c1cn(-c2ccccc2)nc1-c1cccc([N+](=O)[O-])c1 showed a growth of 57.9%.
In the case of O=C1c2cccc3c(-c4ccc5c(c4)ncn5C4CCCCC4)ccc(c23)C(=O)N1CCO, the growth is reported as 86.6%.
In the case of CC(=O)Oc1ccc(/C=N/NC(N)=S)nc1, the growth is reported as 8.77% (active).
In the case of NC(=S)N1N=C(c2ccccc2)CC1c1cn(-c2ccccc2)nc1-c1ccc(OCc2ccccc2)cc1 (configuration not stated), the growth is reported as 95.1%.
For Cc1ccc(-c2nc3ccccn3c2/C=C2/C(=O)Nc3cc(Cl)ccc32)cc1, the growth was 61.8%.
In the case of Clc1ccc(-c2ccc(CNCC3CCNCC3)o2)c(-c2ccccc2)c1, the growth is reported as -90.8% (active).
For CC(=O)[C@H]1CCC/C=C/[C@@H]2C[C@H](O)C[C@H]2[C@H](O)/C=C/C(=O)O1, the growth was 38.4%.
CCOC(=O)c1cc(C(=O)c2ccc(Br)cc2)n2ccc(/C=C/c3cc[n+](CC(=O)c4ccc(OC)cc4)cc3)cc12 gave a growth of 93.7%.
For COc1ccc(/C=C/c2nc(Nc3ccc(S(=O)(=O)Nc4nc(C)cc(C)n4)cc3)c3ccccc3n2)cc1, the growth was 85.7%.
Cc1ccc(C(=O)/C(=C/c2ccc([N+](=O)[O-])cc2)SCc2ccc(Cl)cc2)cc1 gave a growth of 84.8%.
For O=C1c2c(c3c4cccc(F)c4[nH]c3c3ccc4ccccc4c23)C(=O)N1O, the growth was 68.7%.
For COc1ccc(C(=O)C2C(C#N)C(C#N)C3C=Cc4ccccc4N32)cc1 (configuration not stated), the growth was -21.3% (active).
In the case of CCOC(=O)CC1CSC(N/N=C/c2ccc(-n3cccn3)cc2)=N1 (configuration not stated), the growth is reported as 101%.
Work on CC(C)N1C(=O)/C(=C2\SC(=S)N(C(C)C)C2=O)SC1=S yielded a growth of 62.3%.
CC(C)(C)[Si](C)(C)OC1[C@@H](O[Si](C)(C)C(C)(C)C)[C@@H](CNC(=O)NC(=O)CCl)O[C@H]1n1cnc2c(NC(=O)Nc3ccccc3)ncnc21 (some centres not stated) was tested, and the growth was -66.2% (active).
COc1ccc(-c2nc3sccn3c2/C=C/C(=O)c2ccc3c(c2)OCO3)cc1 was tested, and the growth was 72.3%.
O=C1c2ccccc2C(=O)c2c([N+](=O)[O-])ccc(Cl)c21 showed a growth of 96.4%.
Compound COc1ccc(/C=C/c2nc(Nc3cccc(NC(C)=O)c3)c3ccccc3n2)cc1 has a growth of 90.5%.
For Cc1ccc(-n2nc3c(c(C#N)c2=O)CC(c2ccccc2[N+](=O)[O-])C([N+](=O)[O-])=C3O)cc1 (configuration not stated), the growth was 80.1%.
Compound COc1cc(OC)cc(C(=O)C[n+]2cccc3cc[nH]c32)c1 has a growth of 86.9%.

Each compound was assayed on SNB-19 CNS in the same assay as above. Details: 10 µM unless noted.
With COc1ccc(/C=C/c2nc(Nc3ccc(S(=O)(=O)Nc4cc(C)on4)cc3)c3ccccc3n2)cc1 the growth was 83.2%.
NS(=O)(=O)c1ccc(CCN2C(=O)c3cc(Cl)c(Cl)cc3C2=O)cc1 was tested, and the growth was 109%.
In the case of C/C=C(\C)C(=O)NC1=CC[C@@]2(C)C(=CCC3C2CC[C@@]2(C)C3CC[C@@H]2C(C)N(C)C)C1=O (some centres not stated), the growth is reported as 83%.
With O=c1c2c(c(=O)n1O)c1c3ccc[nH]c3nc1c1nc3[nH]cccc3c12 the growth was 70.8%.
Work on Cc1ccc(C(=O)/C(=C\c2ccc([N+](=O)[O-])cc2)S(=O)Cc2ccc(F)cc2)cc1 (configuration not stated) yielded a growth of 41.2%.
O=C(Nc1ncc(Cc2cc(Cl)ccc2Cl)s1)c1cccs1 gave a growth of 72.9%.
O=C(C[n+]1cccc2ccccc21)c1ccc(O)c(O)c1 was tested, and the growth was 74.5%.
For OCc1cnccc1NCCCCOc1ccc(Oc2ccccc2)cc1, the growth was 74.6%.
For Oc1cccc(CCc2ccc(Oc3cc(CCc4cccc(O)c4)cc(O)c3O)cc2)c1, the growth was 89%.
CC/C(=C\c1ccc(OC)cc1)C(=O)c1ccc(OC)cc1 gave a growth of 85.7%.
Compound CN1C(N2CCN(S(=O)(=O)c3ccccc3)CC2)=NS(=O)(=O)c2ccccc21 has a growth of 104%.
O=C1Nc2ccc(F)cc2/C1=C\c1c(-c2ccccc2)nc2ccccn12 gave a growth of 75.4%.
O=C(Cn1c(C(=O)c2ccccc2)nc2ccccc21)c1ccc(F)cc1 was tested, and the growth was 74.5%.
In the case of COc1ccc(C(=O)c2nc3ccccc3n2CC(=O)c2ccc(Cl)cc2)cc1, the growth is reported as 48.2%.
CC(=O)[C@@H]1CC[C@]2(C(N)=O)CC[C@]3(C)[C@H](CC[C@@H]4[C@@]5(C)CCCNC(C)(C)[C@@H]5CC[C@]43C)[C@@H]12 showed a growth of 86.2%.
For Oc1c(Cl)cc(Cl)c(Cl)c1CNCCNCc1c(O)c(Cl)cc(Cl)c1Cl, the growth was 15.9%.
O=C1Nc2cc(Cl)ccc2/C1=C\c1c(-c2ccc(F)cc2)nc2ccccn12 was tested, and the growth was 22.2%.
With O=C(NO)c1ccc(-n2nc(-c3ccccc3)c3ccccc32)cc1 the growth was 47.4%.
For O=C(CNCCN1CCOCC1)N1c2cccc3cccc(c23)N(C(=O)CNCCN2CCOCC2)C1c1cn(-c2ccccc2)nc1-c1cccc([N+](=O)[O-])c1, the growth was 77.1%.
In the case of O=C1c2cccc3c(-c4ccc5c(c4)ncn5C4CCCCC4)ccc(c23)C(=O)N1CCO, the growth is reported as 98.1%.
With CC(=O)Oc1ccc(/C=N/NC(N)=S)nc1 the growth was 102%.
With NC(=S)N1N=C(c2ccccc2)CC1c1cn(-c2ccccc2)nc1-c1ccc(OCc2ccccc2)cc1 (configuration not stated) the growth was 97.3%.
Cc1ccc(-c2nc3ccccn3c2/C=C2/C(=O)Nc3cc(Cl)ccc32)cc1 gave a growth of 87.5%.
In the case of Clc1ccc(-c2ccc(CNCC3CCNCC3)o2)c(-c2ccccc2)c1, the growth is reported as -68.1% (active).
CC(=O)[C@H]1CCC/C=C/[C@@H]2C[C@H](O)C[C@H]2[C@H](O)/C=C/C(=O)O1 was tested, and the growth was 28.6%.
CCOC(=O)c1cc(C(=O)c2ccc(Br)cc2)n2ccc(/C=C/c3cc[n+](CC(=O)c4ccc(OC)cc4)cc3)cc12 was tested, and the growth was 89.1%.
COc1ccc(/C=C/c2nc(Nc3ccc(S(=O)(=O)Nc4nc(C)cc(C)n4)cc3)c3ccccc3n2)cc1 showed a growth of 75.6%.
Cc1ccc(C(=O)/C(=C/c2ccc([N+](=O)[O-])cc2)SCc2ccc(Cl)cc2)cc1 gave a growth of 34.1%.
With O=C1c2c(c3c4cccc(F)c4[nH]c3c3ccc4ccccc4c23)C(=O)N1O the growth was 30.2%.
With COc1ccc(C(=O)C2C(C#N)C(C#N)C3C=Cc4ccccc4N32)cc1 (configuration not stated) the growth was 32.7%.
Compound CCOC(=O)CC1CSC(N/N=C/c2ccc(-n3cccn3)cc2)=N1 (configuration not stated) has a growth of 98.9%.
CC(C)N1C(=O)/C(=C2\SC(=S)N(C(C)C)C2=O)SC1=S was tested, and the growth was 92.6%.
In the case of CC(C)(C)[Si](C)(C)OC1[C@@H](O[Si](C)(C)C(C)(C)C)[C@@H](CNC(=O)NC(=O)CCl)O[C@H]1n1cnc2c(NC(=O)Nc3ccccc3)ncnc21 (some centres not stated), the growth is reported as 6.83% (active).
For COc1ccc(-c2nc3sccn3c2/C=C/C(=O)c2ccc3c(c2)OCO3)cc1, the growth was 80.6%.
O=C1c2ccccc2C(=O)c2c([N+](=O)[O-])ccc(Cl)c21 was tested, and the growth was 99.1%.
COc1ccc(/C=C/c2nc(Nc3cccc(NC(C)=O)c3)c3ccccc3n2)cc1 showed a growth of 92.4%.
For Cc1ccc(-n2nc3c(c(C#N)c2=O)CC(c2ccccc2[N+](=O)[O-])C([N+](=O)[O-])=C3O)cc1 (configuration not stated), the growth was 92.3%.
For COc1cc(OC)cc(C(=O)C[n+]2cccc3cc[nH]c32)c1, the growth was 93.1%.

From PubChem BioAssay (NCI)
